Laboratory results reported in ChEMBL document CHEMBL5308504, “Tm Shift (DSF) assay results for EUbOPEN Chemogenomics Library” (2023).

Experiments:
[1] = target: Bromodomain-containing protein 4 (Homo sapiens) (UniProt O60885); conditions: Compound concentration 20.0 uM, Protein concentration 2.0 uM, Result type QC Liability
[2] = target: T1, Transcription intermediary factor 1-alpha (Homo sapiens) (UniProt O15164); conditions: Compound concentration 20.0 uM, Protein concentration 2.0 uM, Result type QC Liability
T1 sequence (whole entry): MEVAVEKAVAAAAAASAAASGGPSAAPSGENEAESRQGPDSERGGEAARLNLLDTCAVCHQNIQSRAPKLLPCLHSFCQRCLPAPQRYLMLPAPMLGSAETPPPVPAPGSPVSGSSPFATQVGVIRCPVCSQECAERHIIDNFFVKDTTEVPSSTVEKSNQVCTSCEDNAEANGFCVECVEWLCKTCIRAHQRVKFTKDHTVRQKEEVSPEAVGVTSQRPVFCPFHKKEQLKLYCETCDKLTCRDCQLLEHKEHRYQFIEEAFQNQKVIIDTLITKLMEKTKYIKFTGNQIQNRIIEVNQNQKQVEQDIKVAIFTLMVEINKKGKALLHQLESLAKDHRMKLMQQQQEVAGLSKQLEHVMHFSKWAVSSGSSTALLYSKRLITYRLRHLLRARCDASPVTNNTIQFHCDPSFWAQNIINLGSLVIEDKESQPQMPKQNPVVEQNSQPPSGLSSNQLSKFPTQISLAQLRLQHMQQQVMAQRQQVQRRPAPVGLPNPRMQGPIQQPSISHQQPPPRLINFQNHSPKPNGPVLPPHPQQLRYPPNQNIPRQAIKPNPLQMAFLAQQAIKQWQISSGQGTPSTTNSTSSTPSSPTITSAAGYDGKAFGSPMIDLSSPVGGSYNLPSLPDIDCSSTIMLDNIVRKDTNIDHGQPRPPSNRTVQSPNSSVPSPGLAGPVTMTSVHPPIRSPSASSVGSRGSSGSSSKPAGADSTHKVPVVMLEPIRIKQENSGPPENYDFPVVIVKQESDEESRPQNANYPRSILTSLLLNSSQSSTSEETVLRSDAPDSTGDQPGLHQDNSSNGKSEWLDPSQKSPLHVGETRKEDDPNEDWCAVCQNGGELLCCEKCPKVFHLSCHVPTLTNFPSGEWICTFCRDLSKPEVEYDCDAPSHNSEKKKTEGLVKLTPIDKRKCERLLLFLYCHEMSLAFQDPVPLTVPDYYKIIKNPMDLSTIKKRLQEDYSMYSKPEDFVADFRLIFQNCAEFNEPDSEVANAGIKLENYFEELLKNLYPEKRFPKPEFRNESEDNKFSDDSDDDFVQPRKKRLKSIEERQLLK

Structure (SMILES): COc1cnccc1Nc1nc(-c2nn(Cc3c(F)cc(OCCO)cc3F)c3ccccc23)ncc1OC
- ΔTm [1]: 0.84 °C
- ΔTm [2]: -4.33 °C

Structure (SMILES): Cc1ccc(NC(=O)c2ccc(CN3CC[C@H](N(C)C)C3)c(C(F)(F)F)c2)cc1Nc1nccc(-c2cncnc2)n1
- ΔTm [1]: -1.21 °C
- ΔTm [2]: -0.69 °C

Structure (SMILES): COc1ccccc1-c1cc(Nc2cccc(CS(N)(=O)=O)c2)ncn1
- ΔTm [1]: -0.36 °C
- ΔTm [2]: -0.57 °C

Structure (SMILES): CC(C)Oc1ccc(Cc2ccc(NC3=NCCN3)cc2)cc1
- ΔTm [1]: -1.86 °C
- ΔTm [2]: -0.24 °C

Structure (SMILES): COC(=O)c1ccc2c(c1)NC(=O)/C2=C(\Nc1ccc(-c2nccn2C)cc1)c1ccccc1
- ΔTm [1]: -1.87 °C
- ΔTm [2]: -3.33 °C

Structure (SMILES): Nc1c(CC(=O)O)cccc1C(=O)c1ccc(Br)cc1
- ΔTm [1]: -0.6 °C
- ΔTm [2]: -0.77 °C

Structure (SMILES): O=C(O)CCCCN(CCc1cc(F)ccc1OCc1ccc(-c2ccc(C(F)(F)F)cc2)cc1)Cc1ccc(C(=O)O)cc1
- ΔTm [1]: 0.73 °C
- ΔTm [2]: -0.3 °C

Structure (SMILES): COc1cc(C(=O)NCCOCCOCCOCC(=O)N[C@H](C(=O)N2C[C@@H](O)C[C@H]2C(=O)NCc2ccc(-c3scnc3C)cc2)C(C)(C)C)ccc1Nc1ncc(C(F)(F)F)c(Oc2cccc3c2C(=O)CC3)n1
- ΔTm [1]: 0.11 °C
- ΔTm [2]: 2.2 °C

Structure (SMILES): COc1cc2c(cc1CC=C(C)C)C(=O)C[C@@H](c1ccc(O)cc1)O2
- ΔTm [1]: 0.4 °C
- ΔTm [2]: 0.63 °C

Structure (SMILES): CC1CN(CC(=O)N2CC(C)(C)c3nc(CO)c(Cc4ccc(F)cc4)cc32)C(CN2CCOCC2C)CN1 (centres undefined)
- ΔTm [1]: -2.32 °C
- ΔTm [2]: -3.23 °C

Structure (SMILES): COc1cc(C)c(S(=O)(=O)N(C)CCC(=O)N[C@H]2CC[C@@H](N3CCC4CN(C)CC4C3)CC2)c(C)c1 (some centres undefined)
- ΔTm [1]: -4.82 °C
- ΔTm [2]: -0.4 °C

Structure (SMILES): CCN(C)S(=O)(=O)Nc1cccc(-c2ccc3c(NC(=O)C4CC4)n[nH]c3c2)c1
- ΔTm [1]: 0.55 °C
- ΔTm [2]: -0.53 °C

Structure (SMILES): CCN1C(=O)/C(=C(\NC2CCN(C)CC2)c2ccc3c(c2)OCO3)c2cc(C(C)=O)ccc21
- ΔTm [1]: -12 °C
- ΔTm [2]: 0.3 °C

Structure (SMILES): CCOCCn1cc(C(=O)Nc2ccc(-n3nc(-c4cccnc4)cc3C(F)(F)F)cn2)ccc1=O
- ΔTm [1]: -2.09 °C
- ΔTm [2]: 0.27 °C

Structure (SMILES): C[C@H](CCC(=O)O)[C@H]1CC[C@H]2[C@@H]3CC[C@@H]4C[C@H](O)CC[C@]4(C)[C@H]3C[C@H](O)[C@]12C
- ΔTm [1]: -3.05 °C
- ΔTm [2]: -3.23 °C

Structure (SMILES): Cn1cncc1-c1cn(-c2cccc(C(=O)Nc3cccc(C(F)(F)F)c3)c2)nn1
- ΔTm [1]: -2.66 °C
- ΔTm [2]: -0.32 °C

Structure (SMILES): O=C(Nc1snnc1C(=O)Nc1ccc(N2CCCC2)cc1)c1cncc(C(F)(F)F)c1
- ΔTm [1]: -0.7 °C
- ΔTm [2]: -1.14 °C

Structure (SMILES): COc1ccc(CC[C@@H](OC(=O)[C@H]2CCCCN2C(=O)[C@@H](c2cc(OC)c(OC)c(OC)c2)C2CCCCC2)c2cccc(OCCN3CCOCC3)c2)cc1OC
- ΔTm [1]: -4.83 °C
- ΔTm [2]: -1.63 °C

Structure (SMILES): O=C(Nc1ccnc(NC(=O)C2CC2)c1)c1c(Cl)cccc1Cl
- ΔTm [1]: -1.81 °C
- ΔTm [2]: -3.69 °C

Structure (SMILES): CC(C)C(=O)N[C@@H]1CCN(C(=O)Nc2nc3c(s2)-c2nc(-c4ccccc4Cl)ncc2CC3)C1
- ΔTm [1]: -0.28 °C
- ΔTm [2]: -3.41 °C

Structure (SMILES): O=c1[nH]c(CS[C@H]2CC[C@H](O)CC2)nc2cc(OCC3CC3)cc(F)c12
- ΔTm [1]: -0.97 °C
- ΔTm [2]: -3.28 °C

Structure (SMILES): CNC(=O)c1c(F)cccc1Nc1nc(Nc2cc3c(cc2OC)CCN3C(=O)CN(C)C)nc2[nH]ccc12
- ΔTm [1]: -1.02 °C
- ΔTm [2]: -1.89 °C

Structure (SMILES): CCc1cnn2c(NCc3ccc[n+]([O-])c3)cc(N3CCCCC3CCO)nc12 (centres undefined)
- ΔTm [1]: -0.63 °C
- ΔTm [2]: -2.72 °C

Structure (SMILES): COc1cc(-c2cc3ncccc3c(O[C@@H](C)[C@H]3CNC(=O)C3)n2)cc(OC)c1OC
- ΔTm [1]: 1.39 °C
- ΔTm [2]: 0.27 °C

Structure (SMILES): CC(=O)c1ccc2c(c1)/C(=C(/Nc1cccc(C#N)c1)c1ccc3c(c1)OCCO3)C(=O)N2
- ΔTm [1]: -1.21 °C
- ΔTm [2]: -2.47 °C

Structure (SMILES): O=C(O)/C=C/c1ccc(Cn2ccnc2)cc1
- ΔTm [1]: -0.17 °C
- ΔTm [2]: -0.33 °C

Structure (SMILES): CCCCNc1ncc2c(-c3ccc(CN4CCN(C)CC4)cc3)cn([C@H]3CC[C@H](O)CC3)c2n1
- ΔTm [1]: -3.24 °C
- ΔTm [2]: -0.35 °C

Structure (SMILES): C[C@@H]1CCNC(=O)c2cc3ccc(C(=O)Nc4nc5ccccc5n4CCCN(C)C)cc3n21
- ΔTm [1]: -0.87 °C
- ΔTm [2]: -0.45 °C

Structure (SMILES): CCC(=O)N[C@@H]1CC[C@H](C(=O)N(C)c2ccc(-c3nc4ccccc4o3)cc2)C1
- ΔTm [1]: -0.34 °C
- ΔTm [2]: 0.25 °C

Structure (SMILES): COc1ccccc1Nc1nc(-c2nn(Cc3c(F)cc(OCCCO)cc3F)c3ccccc23)ncc1OC
- ΔTm [1]: -0.6 °C
- ΔTm [2]: -1.94 °C

Structure (SMILES): COc1ccc(F)c(F)c1C(=O)c1cnc(NC2CCN(S(C)(=O)=O)CC2)nc1N
- ΔTm [1]: 0.74 °C
- ΔTm [2]: -1.4 °C

Structure (SMILES): CN[C@@H](C)C(=O)N[C@H]1CN(C(=O)CC(C)C)CC[C@H]2CC[C@@H](C(=O)NC(c3ccccc3)c3ccccc3)N2C1=O
- ΔTm [1]: -2.41 °C
- ΔTm [2]: -2.26 °C
